MITF inh: inhibitors of MITF, primary screen, MITF inhibitor project, cell-based, luminescence | TRPM1 promoter luciferase, 24 h | inhibition, % (concentration not given with the values) | 0.28% of 37,000 active; in the data active = inhibition above about 85%; inconclusive = no clear call, values can overlap the other calls; inactive = below about 68%;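 also: human melanocyte line stably carrying TRPM1 promoter luciferase reporter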
NOMO-1 viab: NOMO-1 AML cell viability reduction, primary screen, STK33 inhibitor project, CellTiter-Glo luminescence; inhibition, % (concentration not given with the values); 7.5% of 37,000 active; NOMO-1 AML viability, 72 h; AID 2330, 2010; in the data active = inhibition above about 80%; inconclusive = no clear call, values can overlap the other calls
Hedgehog inh: Hedgehog pathway signaling inhibitors, primary screen, luminescence, Shh-LIGHT2 cells, Gli-luciferase; 2.1% of 22,000 active; AID 2313, 2010; inhibition, % (test concentration not listed); Shh-LIGHT2 Gli-luciferase reporter, 30 h;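 active = mean inhibition across valid replicates above about 65%, limit read from the data; inconclusive = mean under the limit, yet half or more replicates past it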;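 also: pathway switched on by Shh-conditioned medium diluted 1 in 25 in low serum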
A number is an active result; 0 = inactive; ? = inconclusive; - = not tested or not shown. This is a sample that favours compounds with a hit; in the whole collection about 7.8% have one here.

SMILES	MITF inh	NOMO-1 viab	Hedgehog inh
COc1ccc2c(c1OC)C(=O)OC2[C@H]1c2c(cc3c(c2OC)OCO3)CCN1C (stereo partly specified)	0	0	0
CCOc1ccc(NC(=O)CSc2n[nH]c(-c3ccc(Cl)cc3)n2)cc1	0	0	-
Nc1ncnc(Oc2cccc3cccnc23)c1[N+](=O)[O-]	0	107.7	-
C[C@@H]1CCCCO[C@@H](CN(C)Cc2ccc(C(F)(F)F)cc2)[C@@H](C)CN([C@H](C)CO)C(=O)c2cc(NC(=O)C3CCCCC3)ccc2O1	0	108	0
CCOC(=O)CC1=Nn2c(nnc2-c2cccs2)SC1	0	0	0
O=C(O)c1cccc(NCc2cccnc2)c1	0	0	-
CC(C)NC(=O)N(C)C[C@H]1Oc2ccc(NC(=O)Nc3ccc(C(F)(F)F)cc3)cc2CC(=O)N([C@H](C)CO)C[C@H]1C	0	?	0
COc1ccc(C(=O)COc2ccc(NC(=O)c3cccc([N+](=O)[O-])c3)cc2)cc1	0	0	-
C[C@@H]1CCCCO[C@H](CN(C)Cc2ccccc2)[C@@H](C)CN([C@H](C)CO)C(=O)c2cc(NS(=O)(=O)c3cccs3)ccc2O1	0	0	0
Cc1cccc(NC(=O)c2ccc(OCC(=O)Nc3ccc(Cl)c(Cl)c3)cc2)c1C	0	0	-
COc1ccc2c(c1OC)C(=O)O[C@@H]2[C@H]1c2c(cc3c(c2OC)OCO3)CCN1C	0	0	0
Cc1cc(Cl)c(S(=O)(=O)Nc2ccc(I)cc2)cc1OCC(N)=O	0	0	-
C[C@@H]1CN([C@H](C)CO)C(=O)c2cccc(NC(=O)Nc3cccc4ccccc34)c2O[C@@H]1CN(C)Cc1ccc(-c2ccccc2)cc1	0	107	0
C[C@H](CO)N1C[C@H](C)[C@H](CN(C)Cc2ccc(C(=O)Nc3ccccc3N)cc2)Oc2ccc(NC(=O)Nc3ccc4c(c3)OCO4)cc2CC1=O	0	127	-
C[C@@H]1CN([C@@H](C)CO)C(=O)Cc2cc(NC(=O)Nc3cccc4ccccc34)ccc2O[C@@H]1CN(C)Cc1ccncc1	0	82.0	0
S=C(CC(=S)N1CCOCC1)N1CCOCC1	0	85.7	0
COc1cccc(C(=O)NC(c2ccc(C)cc2)c2cc(Cl)c3cccnc3c2O)c1 (stereo unspecified)	0	121	-
C[C@H]1CN([C@@H](C)CO)C(=O)Cc2cc(NC(=O)CCCCCC(=O)Nc3ccccc3N)ccc2O[C@H]1CN(C)CC1CCCCC1	0	138.4	-
CCN(CCS(=O)(=O)c1ccccc1)S(=O)(=O)c1ccc(C)cc1	0	0	0
Cc1nnc(SCC(=O)n2c3c(c4ccccc42)CC(C)CC3)s1 (stereo unspecified)	0	0	-
C[C@@H]1CCCCO[C@H](CN(C)Cc2ccc(Cl)c(Cl)c2)[C@@H](C)CN([C@H](C)CO)C(=O)c2cc(NC(=O)Cc3ccccc3)ccc2O1	0	0	0
C[C@@H]1CCCCO[C@@H](CN(C)Cc2ccc(C(=O)Nc3ccccc3N)cc2)[C@@H](C)CN([C@H](C)CO)C(=O)c2cc(NC(=O)Nc3ccc(F)cc3)ccc2O1	0	110.6	-
CCOc1ccccc1NC(=O)CSc1cc(C)c2cccc(C)c2n1	0	0	-
COc1cc2nc(CCN3C(=O)c4ccccc4C3=O)oc(=O)c2cc1OC	0	0	-
c1ccc(Cc2ccc[n+](Cc3ccccn3)c2)cc1	0	0	-
SMILES	MITF inh	NOMO-1 viab	Hedgehog inh
C[C@@H]1CN([C@H](C)CO)C(=O)c2cccc(NC(=O)c3ccc(-c4nccs4)cc3)c2O[C@H]1CN(C)Cc1ccccc1	0	0	0
C[C@H](CO)N1C[C@H](C)[C@H](CN(C)CC2CC2)Oc2ccc(NS(=O)(=O)c3ccc(Cl)cc3)cc2CC1=O	0	0	0
CSc1c(CC(=O)NN)n(C)c2ccccc12	0	0	0
COc1ccc(S(=O)(=O)Nc2ccc3c(c2)CC(=O)N([C@@H](C)CO)C[C@H](C)[C@H](CN(C)Cc2ccc(C(F)(F)F)cc2)O3)cc1	0	108	0
COc1ccc2cc(C3CC(c4ccc(OC)c(OC)c4)=NN3C(=O)c3ccco3)c(Cl)nc2c1 (stereo unspecified)	0	0	0
Cc1ccc(S(=O)(=O)N(C)C[C@@H]2Oc3ccc(NC(=O)Nc4ccc(C(F)(F)F)cc4)cc3C(=O)N([C@H](C)CO)C[C@H]2C)cc1	0	97.0	0
N#Cc1cc2c(nc1SCC(=O)Nc1ccccc1OC(F)(F)F)CCCC2	0	0	-
C[C@@H]1CN([C@H](C)CO)C(=O)c2cccc(NC(=O)c3nc4ccccc4s3)c2O[C@H]1CN(C)CC1CCCCC1	0	116	0
C[C@H](CO)N1C[C@H](C)[C@@H](CN(C)Cc2ccc3c(c2)OCO3)Oc2c(NC(=O)CCCCCC(=O)Nc3ccccc3N)cccc2C1=O	0	123.4	-
COC1C(OC)N(S(=O)(=O)c2ccc(C)cc2)CCN1S(=O)(=O)c1ccc(C)cc1 (stereo unspecified)	0	0	0
COc1ccc(OC)c(C(=O)CSc2nnc(-c3ccco3)n2C)c1	0	0	-
Cc1cc(C)nc(Nc2n[nH]c(COc3cccc4cccnc34)n2)n1	0	0	-
Cc1c(Cl)cccc1NC(=O)CSc1nnc(-c2cccc(Cl)c2)n1C	0	0	-
CCCCc1c(-c2ccc(OC)cc2)[nH]c2nccnc12	0	0	0
COC(=O)C[C@H]1C(C)(C)C2(Cl)O[C@@]34CC2C(=O)[C@]1(C)C3CC[C@]1(C)C4=CC(=O)O[C@H]1c1ccoc1 (stereo partly specified)	0	100.6	0
O=C(c1ccccc1NS(=O)(=O)c1ccccc1[N+](=O)[O-])N1CCOCC1	0	0	-
C/C=C(/C)C(=O)O[C@H]1C[C@@](C)(O)C(=O)[C@@H](OC(=O)/C(C)=C\C)[C@@]2(C)CC[C@@](O)(C(C)C)[C@H]12	0	0	0
C[C@H](CO)N1C[C@H](C)[C@H](CN(C)C(=O)Nc2ccc(F)cc2)Oc2ccc(NC(=O)Nc3ccc(F)cc3)cc2C1=O	0	0	107
C[C@H](CO)N1C[C@H](C)[C@H](CN(C)Cc2ccc3c(c2)OCO3)Oc2ccc(NC(=O)Nc3ccccc3)cc2C1=O	0	94	-
c1ccc(NC2CCCCC2)nc1	0	0	0
COC(=O)CCS(=O)(=O)c1cccc2c(S(=O)(=O)CCC(=O)OC)cccc12	0	124.2	0
CC(C)C[C@](CC(=O)OCc1ccc(O[C@@H]2O[C@H](CO)[C@@H](O)[C@H](O)[C@H]2O)cc1)(O[C@@H]1O[C@H](CO)[C@@H](O)[C@H](O)[C@H]1O)C(=O)OCc1ccc(O[C@@H]2O[C@H](CO)[C@@H](O)[C@H](O)[C@H]2O)cc1	0	94.9	0
C[C@@H]1CCCCO[C@@H](CN(C)Cc2ccccc2)[C@@H](C)CN([C@H](C)CO)C(=O)c2cc(NC(=O)Cc3ccccc3)ccc2O1	0	0	0
CC(O)c1nc2ccccc2n1CCCOc1ccc(Cl)cc1 (stereo unspecified)	0	0	-
CC(C(=O)Nc1cccc2cccnc12)N1C(=O)c2ccccc2C1=O (stereo unspecified)	0	0	-
COc1ccc(NC(=O)COc2ccc(Br)cc2C)c([N+](=O)[O-])c1	0	0	-
